Compounds without any hit were thinned out: in the full panel of roughly 83,000, 20% have a hit.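 Single-concentration screen, 48 h exposure, 96-well plates. Endpoint: percent growth. Below 10 = active.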 The source made the active and inactive calls.
Columns and labels:
Experiment in all cases: NCI-60 one-dose screen, 48 h (100 = growth as untreated, 0 = no growth, -100 = all killed)
Conditions in all cases: 10 µM
T-47D breast = test system: T-47D breast
BT-549 breast = test system: BT-549 breast
MDA-MB-435 melanoma = test system: MDA-MB-435 melanoma
SW-620 colon = test system: SW-620 colon
MCF7 breast = test system: MCF7 breast
HCT-116 colon = test system: HCT-116 colon
KM12 colon = test system: KM12 colon
MDA-MB-468 breast = test system: MDA-MB-468 breast
HCC-2998 colon = test system: HCC-2998 colon

Measured: growth

O=C(N/C(=C1/OCCN1Cc1ccccc1)[P+](c1ccccc1)(c1ccccc1)c1ccccc1)c1ccccc1
active: BT-549 breast -16.4% | MCF7 breast 1.56% | HCT-116 colon 2.1% | KM12 colon -1.17% | MDA-MB-468 breast -30%
inactive: T-47D breast 11.2% | MDA-MB-435 melanoma 18.5% | SW-620 colon 12.5%

CN(C)c1nc(NCCNS(=O)(=O)c2ccc(C(=O)/C=C/c3ccccc3)cc2)nc(Nc2ccc(F)cc2)n1
active: MDA-MB-435 melanoma 4.21% | SW-620 colon -4.39% | MCF7 breast -82.8% | HCT-116 colon -53% | KM12 colon -78.4% | MDA-MB-468 breast 1.47%
inactive: T-47D breast 25.6% | BT-549 breast 24.9%

O=C(CSc1nnc(-c2c[nH]c3ccccc23)n1-c1ccccc1)Nc1ccc(C(=O)/C=C/c2ccc(Br)cc2)cc1
active: HCT-116 colon -32.4%
inactive: T-47D breast 57.9% | BT-549 breast 87.4% | MDA-MB-435 melanoma 85.8% | SW-620 colon 97.6% | MCF7 breast 25.3% | KM12 colon 72% | MDA-MB-468 breast 71.1%

O=C1Nc2cc(Cl)ccc2/C1=C/c1ccc(OCc2ccc(Br)cc2F)cc1
active: T-47D breast -48.4% | BT-549 breast -18.7% | MDA-MB-435 melanoma -27.5% | SW-620 colon -56% | MCF7 breast 6.09% | HCT-116 colon -73% | KM12 colon -7.72% | MDA-MB-468 breast -70.1%

O=c1[nH]c2ccc(Cl)cc2cc1CSc1ccc(Nc2nccc(-c3ccc(Cl)cc3)n2)cc1
active: SW-620 colon 3.61% | MCF7 breast 5.48%
inactive: T-47D breast 78.9% | BT-549 breast 81.7% | MDA-MB-435 melanoma 47% | HCC-2998 colon 67% | KM12 colon 31.4%

CN(C)c1ccc(/C=C/c2nc3ccccc3c(=O)n2CC(=O)Nc2ccccc2)cc1
inactive: T-47D breast 49.3% | MDA-MB-435 melanoma 60.2% | SW-620 colon 57.8% | MCF7 breast 26% | HCT-116 colon 31.1% | KM12 colon 75.7%
active: BT-549 breast -1.24% | MDA-MB-468 breast -4.96%

CC1(c2ccccc2)NC(=O)N(CC(=O)Nc2ccc(C(=O)/C=C/C=C/c3ccccc3)cc2)C1=O (stereo not given)
inactive: T-47D breast 17% | BT-549 breast 38.9% | MDA-MB-435 melanoma 37.1% | SW-620 colon 48.3% | HCT-116 colon 27.1% | KM12 colon 21%
active: MCF7 breast 3.54% | MDA-MB-468 breast 3.2%

O=C(CSc1nnc(-c2c[nH]c3ccccc23)n1-c1ccccc1)Nc1ccc(C(=O)/C=C/c2ccc(Cl)cc2)cc1
active: MCF7 breast 6.09% | HCT-116 colon -37.3%
inactive: T-47D breast 40.3% | BT-549 breast 93.5% | MDA-MB-435 melanoma 64.1% | SW-620 colon 90.4% | KM12 colon 64.5% | MDA-MB-468 breast 65.9%

COc1cc(C2CC(c3ccc(C)cc3)=Nc3c(N)nc(N)nc3N2)ccc1Oc1nc(Nc2ccc(F)cc2)nc(N(C)C)n1 (stereo not given)
inactive: T-47D breast 64.5% | BT-549 breast 65.4% | MDA-MB-435 melanoma 63.2% | SW-620 colon 58.8% | KM12 colon 52% | MDA-MB-468 breast 15.6%
active: MCF7 breast 5.19% | HCT-116 colon 6.7%

O=c1cc(-c2ccccc2)oc2cc(OCCCCNCc3ccccc3)cc(O)c12
active: T-47D breast -70.7% | MDA-MB-435 melanoma -31.5% | SW-620 colon -39.1% | MCF7 breast -64.1% | HCT-116 colon -73.7% | MDA-MB-468 breast -28.2%
inactive: BT-549 breast 78.5% | KM12 colon 23.8%

O=C(c1ccc([N+](=O)[O-])c([N+](=O)[O-])c1O)n1[nH]c(=O)c2ccccc2c1=O
active: MDA-MB-468 breast 0.114%
inactive: T-47D breast 49.8% | BT-549 breast 51.2% | MDA-MB-435 melanoma 53.7% | SW-620 colon 35.7% | MCF7 breast 30.5% | HCT-116 colon 30.1% | KM12 colon 72.3%

Cc1ccn2c(C(=O)c3ccccc3)cc(-c3cc(-c4ccc(N(C)C)cc4)c(C#N)c(N)n3)c2c1
inactive: T-47D breast 63.6% | BT-549 breast 58.1% | MDA-MB-435 melanoma 78.8% | SW-620 colon 69.7% | MCF7 breast 54.3% | HCT-116 colon 63.4% | KM12 colon 74% | MDA-MB-468 breast 50.7%

O=C1NC(=NC23CC4CC(CC(C4)C2)C3)N/C1=C\c1ccc2ncsc2c1
inactive: MDA-MB-435 melanoma 17.8% | HCC-2998 colon 16.2%
active: T-47D breast -0.474% | BT-549 breast -11.5% | SW-620 colon 5.03% | MCF7 breast -9.76% | KM12 colon 2.26% | MDA-MB-468 breast -48.2%

CSc1nc(-c2cccc(C)c2)c2cc(-c3ccccc3)n(C)c2n1
inactive: SW-620 colon 20.3% | HCC-2998 colon 39.4%
active: T-47D breast 1.02% | BT-549 breast -5.93% | MDA-MB-435 melanoma -39.3% | MCF7 breast 5.57% | KM12 colon 6.5% | MDA-MB-468 breast -29.2%

O=C(CSc1nnc(-c2ccc3nc(-c4ccccc4)[nH]c3c2)o1)Nc1ccc(Cl)cc1
inactive: T-47D breast 23.8% | BT-549 breast 55% | MDA-MB-435 melanoma 40.2% | SW-620 colon 66.8% | MCF7 breast 16.3% | HCC-2998 colon 22.2% | KM12 colon 33% | MDA-MB-468 breast 55.8%

Brc1ccc(/C=N/Nc2ncnc3sc4c(c23)CCN(Cc2ccccc2)C4)cc1
active: MDA-MB-468 breast -7.6%
inactive: T-47D breast 91.6% | BT-549 breast 102% | MDA-MB-435 melanoma 73.5% | SW-620 colon 35% | MCF7 breast 42.8% | HCC-2998 colon 91.4% | KM12 colon 50.2%

COc1cccc(-c2ccnc(/N=C(\N)Nc3ccc(S(=O)(=O)Nc4nc(C)cc(C)n4)cc3)n2)c1
inactive: T-47D breast 88.4% | BT-549 breast 111% | MDA-MB-435 melanoma 109% | SW-620 colon 105% | MCF7 breast 75.9% | HCC-2998 colon 114% | KM12 colon 98% | MDA-MB-468 breast 115%

O=C(NO)c1ccc(CNC(=O)[C@H]2Cc3c([nH]c4ccccc34)[C@H](c3ccc(Cl)cc3)N2)cc1
active: T-47D breast -2.39% | MDA-MB-435 melanoma 4.26% | SW-620 colon -51.6% | MCF7 breast 3% | HCC-2998 colon -53.2% | MDA-MB-468 breast -33.5%
inactive: BT-549 breast 26.9% | KM12 colon 19.6%

CCCSc1nc(NC2CC2)c(C#N)c(-c2ccc(OC)cc2)n1
inactive: T-47D breast 88.8% | BT-549 breast 88.1% | MDA-MB-435 melanoma 106% | SW-620 colon 105% | MCF7 breast 103% | HCC-2998 colon 115% | KM12 colon 107% | MDA-MB-468 breast 139%

O=c1[nH]c2ccccc2cc1CSc1ccc(Nc2nccc(-c3ccc(Cl)cc3)n2)cc1
active: T-47D breast -10.3% | BT-549 breast -5.03% | MDA-MB-435 melanoma 9.58% | SW-620 colon 2.67% | MCF7 breast -5.81% | MDA-MB-468 breast -67.5%
inactive: HCC-2998 colon 14.6% | KM12 colon 23%

O=C1CCC(N2Cc3c(NCc4ccc(-c5ccccc5)cc4)cccc3C2=O)C(=O)N1 (stereo not given)
active: MDA-MB-468 breast -12.6%
inactive: T-47D breast 41.5% | BT-549 breast 23.4% | MDA-MB-435 melanoma 93.2% | SW-620 colon 51.3% | MCF7 breast 76% | KM12 colon 75.3%

COc1ccc(Nc2nc(N)n(Cc3cccc(Br)c3)n2)cc1
active: BT-549 breast -8.47% | MDA-MB-435 melanoma -18.2% | MCF7 breast 1.86% | HCC-2998 colon -13.1% | KM12 colon 1.74% | MDA-MB-468 breast -12.3%
inactive: T-47D breast 13.4% | SW-620 colon 18.3%

C=C1CC[C@H](C(=C)C)[C@H]2C=C(C)C(=O)C3=C(C(=O)[C@@](C)(O)C3)[C@H]12
active: T-47D breast -59.3% | BT-549 breast -43.7% | MDA-MB-435 melanoma -58% | SW-620 colon -53.3% | MCF7 breast -70.5% | HCC-2998 colon -84.4% | KM12 colon -73.9% | MDA-MB-468 breast -69.5%

COc1cccc(C(N)=Nc2ccc(OCCCCCCn3cncn3)cc2)c1
inactive: T-47D breast 46.1% | BT-549 breast 20.5% | SW-620 colon 38.1% | MCF7 breast 19.2% | HCC-2998 colon 18.5% | KM12 colon 18.6% | MDA-MB-468 breast 17.5%

COc1ccc(-c2nc(-c3ccccc3)c(-c3ccccc3)n2-c2ccc(S(=O)(=O)Nc3ncccn3)cc2)cc1OC
inactive: T-47D breast 43.1% | BT-549 breast 68.3% | MDA-MB-435 melanoma 95.1% | SW-620 colon 98.1% | MCF7 breast 71.2% | HCC-2998 colon 82.8% | KM12 colon 78.3% | MDA-MB-468 breast 67.8%

CCCn1c(=O)c2[nH]c(-c3ccc(OCc4nc5ccccc5[nH]4)cc3)nc2n(CCC)c1=O
inactive: T-47D breast 59.9% | BT-549 breast 21.1% | MDA-MB-435 melanoma 67% | SW-620 colon 46.8% | MCF7 breast 17.4% | HCC-2998 colon 64.8% | KM12 colon 63.8% | MDA-MB-468 breast 23.6%

O=C(NC(=S)N1CCN(c2ncnc3c2cnn3-c2ccccc2)CC1)c1ccc(Cl)cc1
inactive: T-47D breast 57.2% | BT-549 breast 63.5% | MDA-MB-435 melanoma 89.2% | SW-620 colon 68.9% | MCF7 breast 38.9% | KM12 colon 87.3% | MDA-MB-468 breast 64.6%

COc1ccc(/C=C/C(=O)c2ccc(NC(=O)CN3C(=O)NC(C)(c4ccccc4)C3=O)cc2)cc1 (stereo not given)
active: MCF7 breast 4.86%
inactive: T-47D breast 38.6% | BT-549 breast 71.6% | MDA-MB-435 melanoma 16.7% | SW-620 colon 88.8% | HCC-2998 colon 102% | KM12 colon 49.3% | MDA-MB-468 breast 49.4%
